Molecules are shown by their SMILES. Compounds without any hit were thinned out: in the full panel of roughly 83,000, 20% have a hit.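 Each cell line was grown in a 96-well plate and treated with one concentration of compound for 48 hours. Values below 10 were considered active.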 A number with no mark means an inactive call. Calls of active or inactive are those of the source.

For this assay, the system named is MOLT-4 leukemia. Put plainly: NCI-60 one-dose screen, 48 h (100 = growth as untreated, 0 = no growth, -100 = all killed). To be noted: 10 µM unless noted.
In the case of `CN([O-])c1nc(N(C)[O-])nc(N2CCOCC2)n1.CN([O-])c1nc(N(C)[OH2+])nc(N2CCOCC2)n1.[Fe+3]`, the growth was 30.3% [100 µM].
The value for `CCOP(=O)(OCC)c1nc(-c2ccccc2)oc1NCc1cccnc1` was 101%; that for `CCn1c(SCC(=O)c2ccc(Br)cc2)nnc1-c1ccncc1` was 101%.
The same measure for `CCCCNc1ccc(C#N)c(OCCN(CC)CC)c1`: 88.2%; for `N#Cc1c(-c2ccc(Cl)cc2)nc(NN=Cc2cccc(O)c2)nc1N1CCOCC1`: 39.8%.
In the case of `CS(=O)(=O)Nc1cc(-c2ccc3ncnc(Nc4c(Cl)ccc5c4OCO5)c3c2)cnc1Cl`, the growth was -15.1% (active).
The value for `Fc1cccc(CNc2c3ccccc3nc3ccccc23)c1F` was 28.4%; that for `COC(=O)CNC(=O)[C@H](Cc1ccccc1)NCc1ccncc1` was 105%; that for `O=C(NCCCN1CCOCC1)c1cccc(N2C(=O)/C(=C/c3ccc(F)cc3)SC2=S)c1` was 111%.
With `O=[N+]([O-])/C(=C/C=C/c1ccccc1)c1ccccc1`, the growth is 34.4%.
`Cn1cc(-c2csc(-c3c[nH]c4ccc(Br)cc34)n2)c2cnccc21`: the growth is -58.3% (active).
With `C=C(C)[C@@H]1CC[C@]2(C(=O)N3CCN(C)CC3)CC[C@]3(C)[C@H](CC[C@@H]4[C@@]5(C)CC(=C/c6ccncc6)/C(=N/O)C(C)(C)[C@@H]5CC[C@]43C)[C@@H]12`, the growth was 33.9%.
As for `COc1cc(N2C(=O)[C@H](O)C2c2ccc(SC)cc2)cc(OC)c1OC` (stereo partly drawn), the growth is 4.67% (active).
The value for `CCCCC(=O)c1ccco1` was 102%; that for `C=C(C)[C@@H]1CC[C@]2(C)[C@H](CC=C3[C@@H]4[C@H](C)[C@@H](C)CC[C@]4(CO)CC[C@]32C)[C@@]1(C)CCCN` was -10.6% (active); that for `COc1ccc2[nH]cc(-c3nc(-c4c[nH]c5ccncc45)cs3)c2c1` was -8.02% (active).
The same measure for `Oc1ccc(CN2CCC(N3CCCCC3)CC2)c2cccnc12`: 41.2%; for `CC(C)(C)c1cc(-c2nc3ccc(N4CCN(S(C)(=O)=O)CC4)cc3[nH]2)cc(C(C)(C)C)c1O`: 64.6%.
The value for `COc1ccc2c(c1)c(-c1noc(C(=O)c3cn(C)c4ccc(Br)cc34)n1)cn2C` was 82.7%; that for `C[C@H](NC(=O)[C@@H](C)N)[C@H](Oc1ccc2c(cnn2-c2ccc(F)cc2)c1)c1ccc2c(c1)OCCO2` was 8.43% (active); that for `C=C(C)[C@@H]1CC[C@]2(C(=O)O)CC[C@]3(C)[C@H](CC[C@@H]4[C@@]5(C)C[C@@H](Cc6cn(CCO[C@@H]7O[C@H](COC(C)=O)[C@H](OC(C)=O)[C@H](OC(C)=O)[C@H]7OC(C)=O)nn6)[C@H](O)C(C)(C)[C@@H]5CC[C@]43C)[C@@H]12` was 50.6%.
Regarding `CCN(CC)CCOc1ccc(-c2c(-c3ccccc3)c(=O)oc3ccccc23)cc1`, the growth was 80.7%.
The same measure for `COc1ccc2c(O)c(/C=C3\N=Nc4ccccc43)oc2c1C[C@@H]1CCNC[C@H]1F`: 68%; for `COc1cc(OC)cc(C2=C3CC[C@@H]4[C@H](CC[C@]5(C)C(=O)CC[C@@H]45)C3=CC3C(O)c4cccnc4N4C(=O)COC234)c1` (stereo partly drawn): 96.2%; for `CC(=O)N1N=C(c2ccc(Nc3nc(Nc4ccc(Cl)cc4)nc(Nc4ccc(Cl)cc4)n3)cc2)CC1c1ccco1` (stereo not drawn): 66%.
The same measure for `CCS/C(Nc1ccccc1)=C(\C#N)C(=O)N/N=C/c1ccc(Cl)cc1Cl`: 18.3%; for `CCOC(=O)C(=Cc1cccc(Cl)c1)C(=O)OCC`: 13.4%; for `CN[C@]12CC3(C=CC(=O)C=C3)O[C@@]1(Cc1ccc(OC)cc1)N(C)C(=O)N2`: 28%.

These data come from PubChem BioAssay (NCI).
